PMC5540273 (PLoS ONE, 2017)

Test system: T1, PYK2
T1 construct: gene PTK2B
Settings: concentration: 1 μM,replicates: in singlicate; n = 1
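Further: KINOMEscan kinase panel screen.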

Point of comparison: CS(=O)(=O)Nc1ccc(-c2ccnc3[nH]ccc23)cc1 [GSK993273], “%Inh” value 20%. Against it:
- Cc1n[nH]c2cc(Nc3ccnc(Nc4cccc(CN5CCOCC5)c4)n3)ccc12 [GW682569] — lower, 0%
- O=C(Nc1cccc(C(F)(F)F)c1)c1cccc(Oc2ccc3nccn3n2)c1 — lower, 0%
- C[C@@H]1CNc2c(sc3ccc4nc(-c5ccc(O)cc5)ccc4c23)C(=O)N1 — lower, 19%
- O=C(Nc1n[nH]c2cc(-c3ccco3)ccc12)C1CC1 [SB-737447] — higher, 23%
- Cn1cc(-c2cccc3c(N)c(C(N)=O)nnc23)cn1 — lower, 9%
- OCCn1cc(-c2cnc3nnn(Cc4ccc5ncccc5c4)c3n2)cn1 — lower, 0%
- Cl.c1ccc(Oc2ccc(Nc3ccnc4cc(-c5ccc(CN6CCNCC6)o5)ccc34)cc2)nc1 [GW567142] — lower, 0%
- CS(=O)c1ccc(-c2coc3ccc(-c4n[nH]c(=O)o4)cc23)cc1 (stereo not shown) — lower, 4%
- COC(=O)Nc1nc2cc(Oc3ccc(NC(=O)Nc4cc(C(F)(F)F)ccc4Cl)cc3)ccc2[nH]1.Cl [GW697465] — higher, 24%
- O=C(Nc1ccc(Oc2ccc3nc(NC(=O)C4CC4)cn3n2)c(F)c1)c1cccn(-c2ccccc2)c1=O — lower, 19%
- CCNCC(Cc1ccccc1)NC(=O)c1cc(Br)c(-c2ccnc3[nH]ccc23)s1.Cl.Cl (stereo not shown) [GSK1383280] — higher, 25%
- Cc1ccn2nc(-c3ccc(F)cc3)c(-c3ccncc3)c2c1.Cl [GW457859] — lower, 0%
- C[C@@H]1CNc2c(sc3ccc4nc(-c5ccncc5)ccc4c23)C(=O)N1 — lower, 3%
- Nc1nccc(-c2ccc3c(N)n[nH]c3c2)n1 [GSK1034945] — lower, 8%
- COC(=O)c1cccc(NC(=O)NC2CCN(c3ccnc(NCc4ccc(F)cc4)n3)CC2)c1 [GSK1379860] — lower, 9%
- CC(=O)Nc1nc2cnc(Nc3cc(NC(=O)c4cccc(CC(C)(C)C#N)c4)ccc3C)nc2s1 — lower, 9%
- O=C1NCCc2[nH]c(-c3ccncc3)cc21 — lower, 0%
- COc1cccc(CNC(=O)NC2CCN(c3ccnc(Nc4cc(OC)c(OC)c(OC)c4)n3)C2)c1 (stereo not shown) [GSK1379765] — lower, 0%
- NC(=O)Nc1sc(-c2ccc(F)cc2)cc1C(N)=O [GW789449] — higher, 26%
- CS(=O)(=O)c1cccc(CNc2nc(Nc3ccc4c(c3)[C@@H]3C[C@@H]4CNC3=O)ncc2C(F)(F)F)c1 — higher, 66%

Test system: QSK
Settings: concentration: 1 μM,replicates: in singlicate; n = 1

Point of comparison: COc1cccc(CNC(=O)NC2CCN(c3ccnc(Nc4cc(OC)c(OC)c(OC)c4)n3)C2)c1 (stereo not shown) [GSK1379765], “%Inh” value 0%. Against it:
- CC(C)c1nc(-c2cccc(NS(=O)(=O)c3ccccc3)c2)c(-c2ccnc(Nc3ccc4c(c3)CN(C)CC4)n2)s1 [GSK1649598] — higher, 49%
- C[C@@H](Oc1cc(-n2cnc3cc(-c4cnn(C)c4)ccc32)sc1C(N)=O)c1ccccc1Cl [GSK580432] — higher, 42%
- CCn1c(-c2nonc2N)nc2cncc(CNC3CCNCC3)c21.Cl [SB-747651] — higher, 1%
- CN1CCN(CCCNc2nccc(-c3c(-c4ccc(F)cc4)nn4cc(C(N)=O)ccc34)n2)CC1 [GW622475] — higher, 30%
- Cc1ccc(C(=O)Nc2ccc(Oc3ccc4nc(NC(=O)C5CC5)cn4c3)c(F)c2)c(=O)n1-c1ccccc1 — the same, 0%
- CC(=O)Nc1ccc(-c2cc3ncnc(SCC(=O)O)c3s2)cc1 — higher, 1%
- Cn1ccc2ncnc(Oc3ccc(NC(=O)Nc4ccnc(C(F)(F)F)c4)c(Cl)c3)c21 — the same, 0%
- NC(=O)c1ccc(-c2cc3ncnc(SCC(=O)O)c3s2)cc1 — the same, 0%
- CN(c1ccc2c(c1)nc(NCc1ccc(F)cc1)n2C)c1ccnc(Nc2ccc(CS(C)(=O)=O)cc2)n1.Cl [GW813244] — the same, 0%
- FC(F)(F)c1cc(Br)cc(Nc2nccc(-c3cnn4ncccc34)n2)c1 [GW810578] — higher, 12%
- Cn1ccc2ncnc(Oc3ccc(NC(=O)Nc4cccc(C(F)(F)F)c4)c(F)c3)c21 — the same, 0%
- CCCC(=O)Nc1n[nH]c2ncccc12 [SB-601436] — the same, 0%
- CN(c1ccccc1CNc1nc(Nc2ccc3c(c2)CC(=O)N3)ncc1C(F)(F)F)S(C)(=O)=O — the same, 0%
- COC(=O)c1cccc(NC(=O)NC2CCN(c3ccnc(Nc4cc(OC)c(OC)c(OC)c4)n3)C2)c1 (stereo not shown) [GSK1379767] — the same, 0%
- Cc1n[nH]c2cc(Nc3ccnc(Nc4cccc(CN5CCOCC5)c4)n3)ccc12 [GW682569] — the same, 0%
- O=C(Nc1cccc(C(F)(F)F)c1)c1cccc(Oc2ccc3nccn3n2)c1 — higher, 6%
- C[C@@H]1CNc2c(sc3ccc4nc(-c5ccc(O)cc5)ccc4c23)C(=O)N1 — the same, 0%
- O=C(Nc1n[nH]c2cc(-c3ccco3)ccc12)C1CC1 [SB-737447] — higher, 20%
- Cn1cc(-c2cccc3c(N)c(C(N)=O)nnc23)cn1 — higher, 3%
- OCCn1cc(-c2cnc3nnn(Cc4ccc5ncccc5c4)c3n2)cn1 — the same, 0%
- Cl.c1ccc(Oc2ccc(Nc3ccnc4cc(-c5ccc(CN6CCNCC6)o5)ccc34)cc2)nc1 [GW567142] — the same, 0%
- CS(=O)c1ccc(-c2coc3ccc(-c4n[nH]c(=O)o4)cc23)cc1 (stereo not shown) — the same, 0%
- CS(=O)(=O)Nc1ccc(-c2ccnc3[nH]ccc23)cc1 [GSK993273] — higher, 17%
- COC(=O)Nc1nc2cc(Oc3ccc(NC(=O)Nc4cc(C(F)(F)F)ccc4Cl)cc3)ccc2[nH]1.Cl [GW697465] — higher, 9%
- O=C(Nc1ccc(Oc2ccc3nc(NC(=O)C4CC4)cn3n2)c(F)c1)c1cccn(-c2ccccc2)c1=O — the same, 0%
- CCNCC(Cc1ccccc1)NC(=O)c1cc(Br)c(-c2ccnc3[nH]ccc23)s1.Cl.Cl (stereo not shown) [GSK1383280] — the same, 0%
- Cc1ccn2nc(-c3ccc(F)cc3)c(-c3ccncc3)c2c1.Cl [GW457859] — the same, 0%
- C[C@@H]1CNc2c(sc3ccc4nc(-c5ccncc5)ccc4c23)C(=O)N1 — the same, 0%
- Nc1nccc(-c2ccc3c(N)n[nH]c3c2)n1 [GSK1034945] — the same, 0%
- COC(=O)c1cccc(NC(=O)NC2CCN(c3ccnc(NCc4ccc(F)cc4)n3)CC2)c1 [GSK1379860] — higher, 9%
- CC(=O)Nc1nc2cnc(Nc3cc(NC(=O)c4cccc(CC(C)(C)C#N)c4)ccc3C)nc2s1 — the same, 0%
- O=C1NCCc2[nH]c(-c3ccncc3)cc21 — the same, 0%
- NC(=O)Nc1sc(-c2ccc(F)cc2)cc1C(N)=O [GW789449] — the same, 0%
- CS(=O)(=O)c1cccc(CNc2nc(Nc3ccc4c(c3)[C@@H]3C[C@@H]4CNC3=O)ncc2C(F)(F)F)c1 — the same, 0%
- O=c1[nH]cc(-c2ccc(O)cc2)c2sc(-c3ccncc3)cc12 [GSK1033723] — higher, 1%
- CC(C(=O)NC1CCN(c2ccnc(Nc3ccc(F)cc3)n2)C1)c1ccc(Cl)cc1 (stereo not shown) [GSK1379713] — the same, 0%
